Screening data deposited in PubChem by Fisher Drug Discovery Resource Center.
mcGAS RapidFire = mouse cGAS inhibition by mass spec. AID 1259397. Q8C6L5. 130,000 compounds, 0.18% hits. recombinant mouse cGAS, cGAMP by RapidFire MS. inhibition, % at 12.5 µM;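 active = inhibition of cGAS enzyme activity at or above 60%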;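 note: enzyme stimulated by 45 bp dsDNA with ATP and GTP substrates; cGAMP share of summed cGAMP plus half ATP and half GTP signals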
Target sequence (Q8C6L5 whole entry, looked up): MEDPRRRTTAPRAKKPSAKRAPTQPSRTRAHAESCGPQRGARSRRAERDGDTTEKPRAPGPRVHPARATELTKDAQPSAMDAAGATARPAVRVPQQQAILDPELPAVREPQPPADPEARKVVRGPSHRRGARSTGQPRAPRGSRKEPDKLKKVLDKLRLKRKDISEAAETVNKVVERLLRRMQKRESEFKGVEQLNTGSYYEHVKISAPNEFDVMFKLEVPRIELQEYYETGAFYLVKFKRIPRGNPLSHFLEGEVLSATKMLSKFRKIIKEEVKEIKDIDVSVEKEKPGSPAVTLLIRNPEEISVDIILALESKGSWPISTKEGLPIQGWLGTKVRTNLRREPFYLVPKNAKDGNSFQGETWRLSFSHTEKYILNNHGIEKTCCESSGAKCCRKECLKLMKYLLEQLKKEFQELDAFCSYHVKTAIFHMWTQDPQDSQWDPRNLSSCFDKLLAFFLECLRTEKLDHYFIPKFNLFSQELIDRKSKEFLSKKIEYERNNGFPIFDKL
Numbers without * were called inactive; ! = not confirmed by another sample. Shown is part of a subset that was picked to be rich in hits.

SMILES	mcGAS RapidFire
O=C1Nc2ccc(Br)cc2/C1=c1/sc2n(c1=O)CCN=2	81*
CC(C1CC1)N(Cc1ccccc1)C(=O)C1CCCN(C(=O)c2cccs2)C1 (stereo not given)	-5
CC1C(c2cccs2)=[N+]([O-])C(C)(c2ccc(Br)cc2)N1O (stereo not given)	-19
Cc1nc2ccccc2c(C)c1CC(=O)NCCCn1ccnc1	-7
CCC(C)(NCc1cc(=O)n2cccc(C)c2n1)c1nc(C)cs1 (stereo not given)	-11
CC(O)c1cc(C(F)(F)F)cc(C(F)(F)F)c1 (stereo not given)	-7
NC(=S)NN=Cc1c[nH]c2ccccc12	-2
N#Cc1cccc(Cl)c1NCCc1n[nH]c(=O)[nH]1	-27
O=S(=O)(N=Cc1c(O)ccc2ccccc12)c1ccccc1	17
C(=C1CCC=C1N1CCOCC1)c1nc2ccccc2[nH]1	77*
COC(=O)C1=C(C)NC(C)=C(C(=O)OCC(C)C)C1c1ccccc1[N+](=O)[O-] (stereo not given)	65*!
Cc1cc(C(=O)N(Cc2ccco2)c2nc3c(C(C)C)cccc3s2)no1	-6
CCN(CC(=O)NC(C)(C)C)CC(=O)N1CCN(S(=O)(=O)c2ccc(F)c(Cl)c2)CC1	-7
Cc1cc(C(=O)N(Cc2cccnc2)c2nc3c(F)cc(F)cc3s2)nn1C	-6
CCCNC(=O)CSc1ccccc1C#N	2
Brc1ccc(C=NN2CCN(c3ccccc3)CC2)s1	-5
N#Cc1c(C2CCOC2)cc(-c2ccc(O)cc2)nc1N (stereo not given)	-14
Cc1ccc(Oc2ccc3ncccc3c2N)c(Br)c1	9
CC(C)(C)c1ccc(C(=O)Nc2n[nH]c(C(F)(F)F)n2)cc1	-1
CCOc1cc(C2=NN(c3ccc(C)cc3)C(=O)CC2)ccc1O	8
Nc1nnc(Sc2ncc([N+](=O)[O-])s2)s1	67*
O=C(Nc1nnc(C2CC2)s1)c1cccs1	-18
CCc1nc2c3ccccc3ncn2n1	-8
CCn1cc(C(=O)NCCN2CCCc3ccccc32)c(C)n1	-11
Cc1ccccc1C1(O)CCN(C/C=C/c2ccco2)C1 (stereo not given)	-13
SMILES	mcGAS RapidFire
Cc1ccsc1C(=O)NNC(=O)c1nn(C)c(=O)c2ccccc12	-6
CC(CC#N)NC(=O)c1c(-n2cccc2)sc2c1CCSC2 (stereo not given)	-9
CC(C)(C)n1cccc(/C=N\NC(N)=S)c1=S	72*
CC(C)c1nc(NC(=O)c2[nH]ncc2Br)n(C)n1	94*
S=c1nccc(-c2ccccc2)[nH]1	74*
O=C(O)C1Sc2[nH]c(=O)sc2C2c3cc(Cl)cc(Cl)c3OC(=O)C12 (stereo not given)	57
O=C1CC(C(F)(F)F)N(C(=O)COC(=O)c2cccc(OCC3CCCO3)c2)c2ccccc2N1 (stereo not given)	94*
Cc1ccccc1CN1C(=O)C(C)Sc2ccccc21 (stereo not given)	24
COc1cc(C(C)=O)ccc1OCCOCCN1CCN(Cc2ccccc2)CC1	-4
Cc1ccc(C2([N+](=O)[O-])C(=O)c3ccccc3C2=O)cc1	90*
O=C(C1CCN(S(=O)(=O)c2cc(Cl)ccc2Cl)CC1)N1CCCc2ccccc21	12
N=C1/C(=C/c2cccs2)C(=O)N=C2SC(Cc3ccccc3)=NN12	-11
O=c1c2ccccc2nc2c3ccccc3c(NCc3ccccn3)nn12	3
Cc1ccsc1[C@@H]1CCN(C(=O)CCc2nc(-c3ccco3)no2)C[C@H]1O	-9
Cc1cc(C)c(C(=O)O)c(=O)[nH]1	-4
Cc1cc(C)cc(OCCN2CCN(S(C)(=O)=O)CC2)c1	2
N#Cc1c(N)nc2c(c1N)C(Sc1ccccc1)c1ccc(O)cc1O2 (stereo not given)	87*
O=C1NC2(CCOc3ccccc32)C(=O)N1Cc1coc(-c2cccs2)n1 (stereo not given)	95*
S=c1nc(-c2ccccc2)c(-c2ccccc2)n[nH]1	-13
O=C1Oc2ccccc2C2c3sc(=O)[nH]c3SCC12 (stereo not given)	91*
CCn1c(C2CCCNC2)nn(Cc2cc(=O)n3cc(C)sc3n2)c1=O (stereo not given)	-6
CC(C)OC(=O)C(C#N)=Cc1ccc([N+](=O)[O-])o1	64*
Cc1nn(C)c(=O)c(C(=O)NCc2cccc3c2OCCO3)c1C	-1
CC(=O)OC[C@H]1O[C@@H](Oc2cc(OC(C)=O)c3c(=O)cc(-c4ccc(OC(C)=O)cc4)oc3c2)[C@H](OC(C)=O)[C@@H](OC(C)=O)[C@@H]1OC(C)=O	-4
Cc1cc(C(=O)NNC(=O)C=Cc2ccco2)c(C)o1	67*
SMILES	mcGAS RapidFire
CC1COCCN1C(=O)C1CCCC(C(=O)N2CCOCC2C)C1 (stereo not given)	-22
Cn1c(=O)c2[nH]c(/C=N\NC(N)=S)nc2n(C)c1=O	16
CN1CCC(N(Cc2ccccc2)C(=O)Nc2ccc(NC(=O)C3CC3)cc2)CC1	-10
Cc1ccc([N+](=O)[O-])cc1N=Cc1nc(-c2ccccc2F)oc1O	81*
COc1ccc(C(C)=O)cc1CN1C(=O)C(Cc2cccc(F)c2)ON=C1C (stereo not given)	-5
Cc1cc(C(=O)NNC(=O)CCNC(=O)c2ccco2)c(C)o1	-7
C/C(=C1\C(=O)N(c2nc3ccccc3s2)N=C1C(F)(F)F)N1CCN(c2ccccc2)CC1	66*
O=C(COc1ccccc1)Nc1cccc(S(=O)(=O)N2CCCCC2)c1	-6
N#Cc1ccccc1-c1ccccc1C(=O)Nc1cccc(C(F)(F)F)c1	3
CC1(c2ccco2)NC(=O)N(Cc2nc(-c3cccs3)no2)C1=O (stereo not given)	-30
O=C(O)c1sc(Br)c(I)c1I	78*
O=C(O)CC12CSc3[nH]c(=O)sc3C1c1ccccc1OC2=O (stereo not given)	13
Cc1ccccc1C1=NC(C)(CC(=O)NCc2cccc(O)c2)ON1C (stereo not given)	-8
CCn1c(O)c(C(C)=Nc2ccnn2C2CCCCC2)c(=O)n(CC)c1=S	-9
COC(=O)c1cc(C2CC2)nc2c1c(-c1cccs1)nn2C1CCS(=O)(=O)C1 (stereo not given)	-8
CC1(C(=O)Nc2ccc(N3CCCC3)nc2)CCCO1 (stereo not given)	-3
CCOC(=O)c1c(NC(=O)c2cc3ccccc3o2)sc(C(N)=O)c1C	-5
O=c1oc2c(CN3CCN(CCO)CC3)c(O)ccc2cc1-c1nc2ccccc2s1	-6
O=c1/c(=C/c2cccc([N+](=O)[O-])c2)sc2nc3cc(Br)cnc3n12	28
S=c1[nH]cc(-c2ccccc2)n1C1CC1	-8
CCOc1ccc(C(=O)c2nc3c(n2O)CCCCC3)cc1OCC	-3
CN1CCN(C)C(CNC(=O)C2CC2c2ccc(Cl)c(Cl)c2)C1 (stereo not given)	-4
CN(Cc1ccc(Cl)cc1)C(=O)CSc1nc(N)nc(N)n1	-32
CC(COc1ccc(F)cc1F)NC(=O)CSCc1cccnc1 (stereo not given)	-9
OC(C#Cc1ccccc1)c1ncc(-c2ccccc2)[nH]1 (stereo not given)	35
CCn1c(C)cc(O)c(C(c2ccc(SC)cc2)N2CCCCC2)c1=O (stereo not given)	-8
O=[N+]([O-])c1cc2c(c(COc3ccc4cc(Br)ccc4c3)c1)OCOC2	14
CCCC1(CNC(=O)c2c(C)oc3ncn(C)c(=O)c23)CCC1	-9
